Results filed as inconclusive are left out. Entries that show only a call come without a potency. Calls of active or inactive are those of the source. Calls follow the shape of the dose curve; as a rule, active = well fitted curve in the direction sought with a large enough effect; inconclusive = small, poorly fitted or top-dose-only effect, or another doubt; inactive = no such curve, though single readings can be large; an effect the other way counts as inactive or inconclusive.

The nature of one assay: qHTS assay for measurement of the activity of small molecule inhibitors on Zika virus induced Caspase-3 activity in human astrocytoma cells (AID 1224859). The note with it: SNB-19 ZIKV-induced caspase-3/7, luminescence, 6 h; series mostly up to 45.7 µM. Put shortly:
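A cell-based luminescent caspase-3/7 assay used SNB-19 cells infected with ZIKV (2 FFU/cell) for 6 h following 1 h compound pretreatment.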
Take `C#C[C@]1(O)CC[C@H]2[C@@H]3CCC4=CC(=O)CCC4=C3C=C[C@@]21CC`: the compound was called inactive.
On the same count and under the same terms, with `CN1C(=O)CN=C(c2ccccc2)c2cc([N+](=O)[O-])ccc21` the entry was “inactive”; with `CC(C)C(Br)C(=O)NC(N)=O` (centres undefined), “inactive”; with `CCCCCCCCC(=O)NCc1ccc(O)c(OC)c1`, “inactive”.
In the case of `COP(=O)(OC)OC=C(Cl)Cl`, the compound was classed as inactive.
As to `OC(O)C(Cl)(Cl)Cl`, the compound was called inactive.
On the same count and under the same terms, with `CC(C)[N+](C)(CCC(C(N)=O)(c1ccccc1)c1ccccc1)C(C)C` the entry was “inactive”; with `C[N+](C)(C)CCOC(=O)C(O)(c1ccccc1)c1ccccc1`, “inactive”.
With `CC1=C2[C@H]3OC(=O)[C@@H](C)[C@@H]3CC[C@@]2(C)C=CC1=O`, the result was inactive.
Turning to `c1ccc2nc(N3CCNCC3)ccc2c1`, the compound was classed as inactive.
On the same count and under the same terms, then `CCN(Cc1ccc(Cl)nc1)/C(=C/[N+](=O)[O-])NC`, with “inactive”; and `Cc1ncc2n1-c1ccc(Cl)cc1C(c1ccccc1F)=NC2`, with “inactive”; and `CN(C)C(=O)Oc1cc(OC(=O)N(C)C)cc(C(O)CNC(C)(C)C)c1` (centres undefined), with “inactive”.
On to `Cc1ccc(N=CN(C)C=Nc2ccc(C)cc2C)c(C)c1`, for which the compound was classed as inactive.
With `C=CCN1CC[C@]23CCCC[C@H]2[C@H]1Cc1ccc(O)cc13`, the compound was called inactive.
In the case of `Cc1c(Cl)c(=O)oc2cc(OP(=O)(OCCCl)OCCCl)ccc12`, the compound was called inactive.
The same measure, in the same setting: then `O=C1NCN(c2ccccc2)C12CCN(CCCOc1ccc(F)cc1)CC2`, with “inactive”.
`C[C@]12Cc3nonc3C[C@@H]1CC[C@@H]1[C@@H]2CC[C@@]2(C)[C@H]1CC[C@]2(C)O`: the compound was classed as inactive.
Regarding `CN1C[C@@H](NS(=O)(=O)N(C)C)C[C@@H]2c3cccc4c3c(cn4C)C[C@H]21`, the compound was called inactive.
With `CCC1(c2cccc(O)c2)CCCCN(C)C1` (centres undefined), the result was inactive.
As to `CCN(CC)C(C)C(=O)c1ccccc1` (centres undefined), the call was inactive.
Regarding `C[C@]12C=CC(=O)C=C1CC[C@@H]1[C@@H]2CC[C@@]2(C)[C@H]1CC[C@]2(C)O`, the result was inactive.
As for `CN(C)C(=S)SSC(=S)N(C)C`, the call was inactive.
Take `CCCC(C)C1(CC)C(=O)N=C(S)NC1=O` (centres undefined): the call was inactive.
For the compound `COP(=O)(OC)C(O)C(Cl)(Cl)Cl` (centres undefined), the compound was classed as inactive.
Turning to `Oc1c(Br)cc(Br)cc1Br`, the result was inactive.
As for `Clc1ccc(CO/N=C(\Cn2ccnc2)c2ccc(Cl)cc2Cl)c(Cl)c1`, the call was inactive.
As for `CC[C@]1(O)CC[C@H]2[C@@H]3CCC4=CCCC[C@@H]4[C@H]3CC[C@@]21C`, the compound was classed as inactive.
Same read-out and setting: then `CCCCCCCCCCCC[N+](C)(C)CCOc1ccccc1`, with “inactive”.
In the case of `C[N+]1(C)[C@@H]2CC[C@H]1CC(OC(=O)C(CO)c1ccccc1)C2` (some centres undefined), the compound was called inactive.
Regarding `CCC1(c2ccccc2)CCC(=O)NC1=O` (centres undefined), the result was inactive.
`C[C@@H]1CN(C2CCC(C#N)(c3ccc(F)cc3)CC2)CC[C@]1(C(=O)O)c1ccccc1` (some centres undefined): the call was inactive.
Turning to `Oc1ccc([C@H]2CNCc3c2ccc(O)c3O)cc1O`, the compound was classed as inactive.
Regarding `Clc1ccc(C(OCCN2CCCCC2)c2ccccc2)cc1` (centres undefined), the call was inactive.
Consider `CN1[C@@H]2CC[C@H]1CC(OC(=O)c1cc(Cl)cc(Cl)c1)C2` (some centres undefined), for which the call was inactive.
In the case of `NC(=O)CN1CCCC1=O`, the outcome was inactive.
Still for that read-out and setting: with `C[C@]12CC[C@H](O)CC1=CC[C@@H]1[C@@H]2CC[C@]2(C)C(=O)CC[C@@H]12` the entry was “inactive”; with `C[C@H](N)[C@H](O)c1ccc(O)c(O)c1`, “inactive”.

A further assay is described as follows: qHTS assay to identify small molecule inhibitors of chordoma cells - UCH-1 (AID 1259355). Also: nearly all actives have a fitted effect of over 55% in size. Also: potency is read from the fitted curve at half-maximal effect. The note with it: UCH-1 chordoma viability, CellTiter-Glo, 48 h, combination; series mostly up to 46.1 µM. The procedure, abridged: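 Luminescent ATP read-out (CellTiter-Glo, 30min at room temperature) measured viability of UCH-1 cells exposed for 48hr to test drugs at 15 concentrations, co-dosed with a five-agent combination of auranofin, camptothecin, doxorubicin, rubitecan and topotecan.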
Regarding `C#C[C@]1(O)CC[C@H]2[C@@H]3CCC4=CC(=O)CCC4=C3C=C[C@@]21CC`, the Potency result is “inactive”.
Consider `CC(C)C(Br)C(=O)NC(N)=O` (centres undefined), for which the Potency result was “inactive”.
With `COP(=O)(OC)OC=C(Cl)Cl`, the Potency entry is “inactive”.
On to `CC(C)[N+](C)(CCC(C(N)=O)(c1ccccc1)c1ccccc1)C(C)C`, for which the Potency result is “inactive”.
For `C[N+](C)(C)CCOC(=O)C(O)(c1ccccc1)c1ccccc1`, the Potency result is “inactive”.
`CC1=C2[C@H]3OC(=O)[C@@H](C)[C@@H]3CC[C@@]2(C)C=CC1=O`: the Potency result is “inactive”.
Regarding `CCN(Cc1ccc(Cl)nc1)/C(=C/[N+](=O)[O-])NC`, the Potency entry is “inactive”.
Consider `Cc1ncc2n1-c1ccc(Cl)cc1C(c1ccccc1F)=NC2`, for which the Potency result is “inactive”.
As to `CC[n+]1c(-c2ccccc2)c2cc(N)ccc2c2ccc(N)cc21`, the Potency is 7.94 µM (active).
Same read-out and setting: with `Cc1ccc(N=CN(C)C=Nc2ccc(C)cc2C)c(C)c1` the entry was “inactive”; with `C=CCN1CC[C@]23CCCC[C@H]2[C@H]1Cc1ccc(O)cc13`, “inactive”; with `Cc1c(Cl)c(=O)oc2cc(OP(=O)(OCCCl)OCCCl)ccc12`, “inactive”.
On the same count and under the same terms, with `COc1cc(N)c(Cl)cc1C(=O)NC1CN2CCC1CC2` (centres undefined) the entry was “inactive”; with `O=C1NCN(c2ccccc2)C12CCN(CCCOc1ccc(F)cc1)CC2`, “inactive”.
Take `C[C@]12Cc3nonc3C[C@@H]1CC[C@@H]1[C@@H]2CC[C@@]2(C)[C@H]1CC[C@]2(C)O`: the Potency result is “inactive”.
The same measure, in the same setting: then `CN1C[C@@H](NS(=O)(=O)N(C)C)C[C@@H]2c3cccc4c3c(cn4C)C[C@H]21`, with “inactive”; and `CCC1(c2cccc(O)c2)CCCCN(C)C1` (centres undefined), with “inactive”; and `CCN(CC)C(C)C(=O)c1ccccc1` (centres undefined), with “inactive”.
The same measure, in the same setting: with `C[C@]12C=CC(=O)C=C1CC[C@@H]1[C@@H]2CC[C@@]2(C)[C@H]1CC[C@]2(C)O` the entry was “inactive”; with `CCCC(C)C1(CC)C(=O)N=C(S)NC1=O` (centres undefined), “inactive”.
Turning to `COP(=O)(OC)C(O)C(Cl)(Cl)Cl` (centres undefined), the Potency result is “inactive”.
For `Oc1c(Br)cc(Br)cc1Br`, the Potency result is “inactive”.
The same measure, in the same setting: then `CC[C@]1(O)CC[C@H]2[C@@H]3CCC4=CCCC[C@@H]4[C@H]3CC[C@@]21C`, with “inactive”; and `C[N+]1(C)[C@@H]2CC[C@H]1CC(OC(=O)C(CO)c1ccccc1)C2` (some centres undefined), with “inactive”.
In the case of `CCC1(c2ccccc2)CCC(=O)NC1=O` (centres undefined), the Potency result was “inactive”.
For the compound `C[C@H](N)[C@H](O)c1ccc(O)c(O)c1`, the Potency entry is “inactive”.

The values are drawn from PubChem BioAssay (NCATS).
